# High-throughput results (PubChem BioAssay)
# Nrf2 block – blocks Nrf2 signaling | A549 ARE-Fluc reporter, luciferase luminescence, 18-24 h | Potency, µM (titrated, usually from 46 µM), for inactives: at the top dose activity change, negative = inhibition, usual class: inhibitors | 360,000 tested, 2.1% active | AID 504444; also: % is scaled to controls: 0 for no effect and ±100 for the full control effect; nearly all actives have a fitted effect of over 60% in size
#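 A549 ARE_Fluc cells, 5000/well, 5% FBS OPTI-MEM; compounds in dose-response, 18-24 h at 37 °C/5% CO2; CellTiter-Fluor viability read (Ex 405/Em 525), then BugLite luciferase luminescence = Nrf2 activity.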
# TGFb SMAD3 inh – inhibitors of TGF-b signaling | HepG2 CAGA-GFP TGF-b/SMAD3 reporter, GFP fluorescence, 18 h; TGF-beta stimulated, 500 pg/mL final | Potency, µM (series often up to 46.1 µM), for the others: at the highest dose activity, negative = inhibition, actives largely listed as inhibitors | 410,000 tested, 1.2% active; also: % is scaled to controls: 0 for no effect and ±100 for the full control effect; nearly all actives have a fitted effect of over 65% in size
#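 First, reporter cells (HEPG2 CAGA-GFP) rested 2 h at 37 degrees C. Next, compounds were pinned in and TGF-beta added to 500 pg/mL final. After 18 h, GFP was imaged per cell and summed per well.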
# A549 tox – A549 cytotoxicity, counter-screen for Nrf2 inhibitors. A549 ARE-Fluc cells, CellTiter-Fluor viability, 18-24 h. Potency, µM (highest dose often 46 µM), without a hit: top-dose activity change, negative = cytotoxicity, most hits filed as inhibitors. 390,000 tested, 0.16% active; also: % is scaled to controls: 0 for no effect and ±100 for the full control effect
#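 A549 ARE_Fluc cells in 5% FBS OPTI-MEM were exposed to compounds in concentration-response for 18-24 h at 37 deg C. Viability was read by CellTiter-Fluor fluorescence (Ex 405/Em 525) after 30 min, before the luciferase read.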
# HepG2 tox – kills HepG2 cells in TGF-b inhibitor counter-screen. HepG2 CAGA-GFP viability, ATP luminescence, 18 h. Potency, µM (series often up to 46.1 µM), for the others: at the highest dose activity change, negative = cytotoxicity, actives largely listed as cytotoxic. 410,000 tested, 0.76% active
#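 CellTiter-Glo luminescence gave cytotoxicity after 18 hours at 37 degrees C. The cells were HepG2 CAGA-GFP in 1% FBS DMEM, stimulated with 500 pg/mL TGF-beta after compound addition. %Activity was normalised to no-cell wells (complete cell-killing) and DMSO (no toxicity), and curves were fitted and classified.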
# Nrf2 activator – Nrf2 pathway activation; 410,000 tested, 0.31% active; Potency, µM (titrated, usually from 46.1 µM), without a hit: top-dose activation, usual class: activators; AREc32 ARE-luciferase reporter (MCF7-derived line), luminescence, 24 h; also: % of control where 0% means no effect; nearly all actives have a fitted effect of over 65% in size
#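 Steps: seed AREc32_Fluc cells (1000/well, 5% FBS OPTI-MEM); incubate overnight at 37 deg C; add 23 nL compound; incubate 24 hr; add Steady-Glo; hold 30 min RT; read luminescence.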
# The depositor's hits bear a star; ? = inconclusive; / = no result shown; ! = repeats disagree; [ ] = dose if it differs, or a comment. Most compounds without a hit are left out; they make up all but 3.6% or so of the library. Calls follow the shape of the dose curve; as a rule, active = well fitted curve in the direction sought with a large enough effect; inconclusive = small, poorly fitted or top-dose-only effect, or another doubt; inactive = no such curve, though single readings can be large; an effect the other way counts as inactive or inconclusive. Potency is read from the fitted curve at half-maximal effect.
SMILES,Nrf2 block,TGFb SMAD3 inh,A549 tox,HepG2 tox,Nrf2 activator
CC(=O)c1cn(CCCOc2ccccc2)c2ccccc12,21µM*,?,-15%,-33%,6%
Cc1cc2c(C(C)C)c(O)c(O)c(C=O)c2c(O)c1-c1c(C)cc2c(C(C)C)c(O)c(O)c(C=O)c2c1O,/,1.1µM*,/,1.4µM*,/
Cc1nc2ccccc2c(=O)n1-c1nccs1,/,18%,/,22%,1%
CC(c1ccccc1)[n+]1ccccc1 (stereo not given),18µM*,-8%,-3%,-15%,-1%
O=C1NC2C(=CC(O)C(O)C2O)c2cc3c(cc21)OCO3 (stereo not given),2.1µM*,?,?,-4%,-2%
O=c1c2ccccc2nc(/C=C\c2cccc(Br)c2)n1-c1ccc(O)cc1,4%,13µM*,-10%,-105%,8%
Cc1ccc(OCC(=O)N2CCN(CCc3ccncc3)CC2)cc1,?,-4%,4%,-8%,0%
CCOC(=O)c1c(-n2c(C)cc(C=C3C(=O)NC(=O)NC3=O)c2C)sc2c1CCCC2,-13%,-14%,-7%,-18%,-1%
O=c1oc2ccccc2c(O)c1C(c1ccccn1)c1c(O)c2ccccc2oc1=O,-8%,34%,-10%,0%,-1%
CCOC(=O)c1ccc(-[n+]2c(-c3ccccc3)cc(-c3ccccc3)cc2-c2ccccc2)cc1,-24%,?,-1%,-41%,0%
Cc1ccc(N2C(=O)NC(=O)/C(=C/C=C/c3ccco3)C2=O)cc1,-14%,11µM*,4%,-31%,?
c1ccc(-c2nn(-c3ccccc3)[n+](-c3ccccc3)n2)cc1,21µM*,10µM*,-7%,-52%,0%
Cc1ccc(C)c(S(=O)(=O)Nc2ccc3c(c2)CCCN3C(=O)c2cccs2)c1,/,11µM*,-21%,-20%,-2%
O=C(Nc1cccc(Cl)c1)OCC#CCN1CCCC1,3%,5%,2%,-12%,6%
Cn1cnc([N+](=O)[O-])c1Sc1ccc([N+](=O)[O-])cc1,9.2µM*,-9%,?,-33%,18%
N#Cc1cn(Cc2ccccc2)c(=O)[nH]c1=O,?,0%,6%,-4%,-1%
Clc1ccc(CCC(Cn2ccnc2)Sc2c(Cl)cccc2Cl)cc1 (stereo not given),?,?,-26%,13µM*,-3%
COc1cccc(C2SCC(=O)Nc3c2c(C)nn3-c2ccc(C)c(Cl)c2)c1OC (stereo not given),?,-23%,-1%,-26%,1%
Nc1c(C(=O)OCc2ccccc2)c2nc3ccccc3nc2n1Cc1cccs1,23µM*,?,?,2%,9%
CSc1ccc(CN2CCN(C(=O)COc3ccc(C)cc3)CC2)cc1,21µM*!,-13%,0%,-8%,3%
COc1cc(OC)c(/C=C2\C(=O)Nc3ccccc32)c(OC)c1,?,-15%,-19%,-79%,12%
COC(=O)[C@@H]1[C@@H](C(=O)OC)C2(c3ccccc3-c3ccccc32)N(c2ccc(Cl)cc2)N1C#N,?,?,?,11µM*,-3%
Fc1ccc(C(OCCN2CCCC2)c2ccc(Br)cc2)cc1 (stereo not given),5%,?,-2%,-24%,12%
CN(C)C(=O)Oc1cccc([N+](C)(C)C)c1,6.5µM*!,7%,-1%,7%,1%
Cc1ccccc1-n1c(O)c(/C=C2/C(c3ccccc3)=Nc3ccccc32)c(=O)[nH]c1=O,?,25µM*,-1%,-42%,6%[9.22 µM]
SMILES,Nrf2 block,TGFb SMAD3 inh,A549 tox,HepG2 tox,Nrf2 activator
CC1CCN(c2ccccc2NC(=O)c2cc3ccccc3o2)CC1,15%,?,21%,0%,10%
Cc1oc(-c2ccccc2Cl)nc1CN1C(=O)CN=C(c2ccccc2)c2ccccc21,?,16µM*,-12%,-12%,0%
CCOc1ccccc1NC(=O)NCc1ccc2c(c1)CCN2C(=O)c1ccccc1,/,?,0%,-17%,0%
COC(=O)[C@@]12CCCCN1[C@H](c1ccc(-c3ccc(Cl)c(Cl)c3)c(OC)c1)[C@H]1C(=O)N(C)C(=O)[C@H]12,-1%,15%,-7%,3%,0%
O=C(CF)N(O)c1ccc(C=Cc2ccccc2)cc1,-12%,7.1µM*,-12%,-40%,13%
O=[N+]([O-])c1ccc(C[n+]2c(-c3ccccc3)cc(-c3ccccc3)cc2-c2ccccc2)cc1,1%,15%,-1%,-2%,-1%
CC1CC(C)CC(C)C(O)C(C#N)=CC=CCC(C2CCCC2C(=O)O)OC(=O)CC(O)C(C)C1 (stereo not given),0.52µM*,?,2.3µM*,0%,-1%
CC1=C(O)C(=O)C=C2C1=CC=C1C2(C)CCC2(C)C3CC(C)(C(=O)O)CCC3(C)CCC12C (stereo not given),18µM*,2µM*,?,3.2µM*,-3%
CCCCOP(=O)(CN1CCOCC1)OCCCC,5%,-2%,-3%,-5%,0%
COc1ccccc1NC(=O)N(Cc1ccc2c(c1)OCO2)C1CCN(Cc2ccccc2)CC1,?,8.9µM*,-11%,-29%,8%
C[C@]12CCC3C(CCC4=CC(O)CC[C@@]43/C=N/O)C1(O)CCC2C1=CC(=O)OC1 (stereo not given in full),?,7.9µM*,-6%,-53%,-3%
CN1Cc2cnnn2-c2ccccc2C1C#N (stereo not given),7%,2%,22%,-12%,8%
O=c1[nH]c(=O)n(-c2cccc3ccccc23)c(O)c1C=NCc1ccc2c(c1)OCO2,-11%,-12%,-12%,-19%,0%
CCC(=NCc1ccc2c(c1)OCO2)c1c(O)n(C2CCCCC2)c(=O)[nH]c1=O,12µM*,?,/,-30%,1%
CC(=O)OC1CCC2(C)C(CCC3C2CC(=O)C2(C)C3CC(N3CC3)C2C(C)=O)C1 (stereo not given),14%,0%,18µM*,-13%,?
COc1ccc(CCC(C)NCCc2ccccc2)cc1 (stereo not given),5%,-3%,19%,-17%,0%
CN1C(=O)NC(=O)/C(=C/c2ccc(C(=O)O)cc2)C1=O,-15%,18%,-4%,0%,0%
COC(=O)C1=C(c2ccc(F)cc2OCc2ccccc2)C[C@@H]2CC[C@H]1N2C(=O)NCc1ccccc1,16µM*,?,?,-21%,1%
CC(C)CN1Cc2cc(-c3cccc(F)c3)ccc2-n2nncc2C1,/,?,/,-13%,5%
Cc1ccc(-c2cc(-c3ccc(C)cc3)[n+](-c3ccc(C(=O)[O-])cc3)c(-c3ccc(C)cc3)c2)cc1,21%,-13%,3%,-28%,0%
O=C1Nc2cc(C(=O)N3CCC4(CC3)OCCO4)ccc2S/C1=C\c1ccccc1,?,-15%,-1%,2%,0%
CCOP(=S)(OCC)Oc1nc(Cl)c(Cl)cc1Cl,13%,-5%,-8%,-19%,1%
